Data from PubChem BioAssay (EPA / NIEHS).
Activity calls are given as the source filed them. The calls were made as follows: active = hit-call score of the fitted dose curve at least 0.9, where 1 is the maximum; inactive = score below 0.9.

Experiments:
[1] = read-out: Interleukin-1 alpha (IL1a), IL1A (gene 3552); assay: BSK_KF3CT_IL1a: BioMAP Diversity Plus: KF3CT Assay for Interleukin-1 alpha (IL1a) Biomarker Activity (AID 2283070); details: primary human keratinocytes with fibroblasts; actives raise or lower the signal
Method in brief: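 Primary human keratinocyte plus foreskin fibroblast co-culture, dosed and measured at 24 h in 96-well plates. IL-1a level quantified by ELISA; bidirectional fit relative to DMSO.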

[2] = read-out: TIMP metallopeptidase inhibitor 2 (TIMP2), TIMP2 (gene 7077); assay: BSK_KF3CT_TIMP2: BioMAP Diversity Plus: KF3CT Assay for TIMP metallopeptidase inhibitor 2 (TIMP2) Biomarker Activity (AID 2283071); details: primary human keratinocytes with fibroblasts; actives raise or lower the signal
Method in brief: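 Human primary keratinocyte/foreskin fibroblast co-culture dosed with chemical and sampled at 24 h. TIMP-2 levels quantified by ELISA; bidirectional fitting against DMSO negative control as baseline.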

[3] = read-out: C-C motif chemokine 2 (Homo sapiens) (UniProt P13500); assay: BSK_KF3CT_MCP1: BioMAP Diversity Plus: KF3CT Assay for Monocyte Chemoattractant Protein 1 (MCP1/CCL2) Biomarker Activity (AID 2283073); details: primary human keratinocytes with fibroblasts; actives raise or lower the signal
Method in brief: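 Biomarker MCP-1 is measured by ELISA in primary human keratinocytes co-cultured with foreskin fibroblasts, 24 h after chemical treatment; DMSO serves as the negative control and activity baseline.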

[4] = read-out: Matrix Metallopeptidase 9 (MMP9), MMP9 (gene 4318); assay: BSK_KF3CT_MMP9: BioMAP Diversity Plus: KF3CT Assay for Matrix Metallopeptidase 9 (MMP9) Biomarker Activity (AID 2283074); details: primary human keratinocytes with fibroblasts; actives raise or lower the signal;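 as to AC50: MMP9 protein level quantified by ELISA in the co-culture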
Method in brief: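 Human keratinocyte and foreskin fibroblast co-culture exposed to chemicals for 24 h; MMP9 biomarker measured by ELISA, bidirectional fitting relative to DMSO; cytotoxicity tracked by SRB total protein staining in parallel cultures.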

[5] = read-out: urokinase plasminogen activator (uPA), PLAU (gene 5328); assay: BSK_KF3CT_uPA: BioMAP Diversity Plus: KF3CT Assay for urokinase plasminogen activator (uPA) Biomarker Activity (AID 2283075); details: primary human keratinocytes with fibroblasts; actives raise or lower the signal
Method in brief: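 Primary human keratinocyte/foreskin fibroblast co-culture exposed to chemical; uPA measured by ELISA at 24 h. Bidirectional fit versus DMSO, with parallel SRB total-protein staining for cytotoxicity.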

CD40, CD40 (gene 958) [6] = assay: BSK_LPS_CD40: BioMAP Diversity Plus: LPS Assay for CD40 Biomarker Activity (AID 2283076); details: primary human HUVEC with PBMC; actives raise or lower the signal
Method in brief: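 Using a multiplexed primary human co-culture (umbilical vein endothelium plus PBMC), CD40 was read by ELISA 24 h after dosing, with cytotoxicity tracked by sulforhodamine B staining of parallel cultures and activity fitted bidirectionally versus DMSO.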

[7] = read-out: E-selectin (Homo sapiens) (UniProt P16581); assay: BSK_LPS_Eselectin: BioMAP Diversity Plus: LPS Assay for Eselectin Biomarker Activity (AID 2283077); details: primary human HUVEC with PBMC; actives raise or lower the signal
Method in brief: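 Dose chemical onto LPS-driven HUVEC/PBMC co-culture; after 24 h, run ELISA for E-selectin; fit up- and down-going responses relative to DMSO control.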

[8] = read-out: Interleukin-8 (IL8), CXCL8 (gene 3576); assay: BSK_LPS_IL8: BioMAP Diversity Plus: LPS Assay for Interleukin-8 (IL8) Biomarker Activity (AID 2283078); details: primary human HUVEC with PBMC; actives raise or lower the signal
Method in brief: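 In this LPS system, chemical-treated human umbilical vein endothelium/PBMC co-cultures were harvested at 24 h for IL-8 ELISA.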

[9] = BSK_LPS_SRB: Viability Assessment in the BioMAP Diversity Plus: LPS Assay (AID 2283079); details: primary human HUVEC with PBMC;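 also: total protein by sulforhodamine B absorbance as a cytotoxicity measure; measured one day after compound addition; fitted in both directions against DMSO so loss or gain of signal counts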
Method in brief: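 Cytotoxicity endpoint in human endothelial–PBMC co-culture: 24 h exposure, then SRB (0.1%) staining, 560 nm read.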

[10] = read-out: Interleukin-1 alpha (IL1a), IL1A (gene 3552); assay: BSK_LPS_IL1a: BioMAP Diversity Plus: LPS Assay for Interleukin-1 alpha (IL1a) Biomarker Activity (AID 2283080); details: primary human HUVEC with PBMC; actives raise or lower the signal
Method in brief: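 Primary human HUVEC and PBMC co-culture stimulated with LPS is dosed and harvested at 24 h. Both increases and decreases in ELISA-measured IL-1a are scored relative to DMSO.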

[11] = read-out: Monocyte Chemoattractant Protein-1 (MCP1), CCL2 (gene 6347); assay: BSK_LPS_MCP1: BioMAP Diversity Plus: LPS Assay for Monocyte Chemoattractant Protein-1 (MCP1) Biomarker Activity (AID 2283081); details: primary human HUVEC with PBMC; actives raise or lower the signal;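 as to AC50: secreted MCP-1 protein quantified by ELISA in culture supernatant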
Method in brief: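 Values derive from bidirectional fitting against DMSO of ELISA-measured MCP-1 in a human primary endothelial and mononuclear cell co-culture, 24 h after chemical addition under LPS activation.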

[12] = BSK_LPS_PGE2: BioMAP Diversity Plus: LPS Assay for Prostaglandin E2 (PGE2) Biomarker Activity (AID 2283082); details: primary human HUVEC with PBMC; actives raise or lower the signal;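 as to AC50: secreted prostaglandin E2 measured by ELISA in LPS-stimulated co-culture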
Method in brief: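 HUVEC plus PBMC co-culture stimulated with LPS; secreted PGE2 quantified by ELISA 24 h after chemical dosing. Activity fitted bidirectionally against DMSO as negative control and baseline; parallel SRB total-protein staining served as cytotoxicity check.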

[13] = read-out: Macrophage colony-stimulating factor (MCSF), CSF1 (gene 1435); assay: BSK_LPS_MCSF: BioMAP Diversity Plus: LPS Assay for Macrophage colony-stimulating factor (MCSF) Biomarker Activity (AID 2283083); details: primary human HUVEC with PBMC; actives raise or lower the signal
Method in brief: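 Bidirectional fit versus DMSO of ELISA-measured M-CSF in co-cultured human umbilical vein endothelial cells and PBMC, sampled 24 h after dosing.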

[14] = read-out: Tissue Factor, F3 (gene 2152); assay: BSK_LPS_TissueFactor: BioMAP Diversity Plus: LPS Assay for Tissue Factor Biomarker Activity (AID 2283084); details: primary human HUVEC with PBMC; actives raise or lower the signal
Method in brief: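 Read-out: CD142 ELISA, 24 h. System: LPS-driven human endothelial/PBMC co-culture. Analysis: up- or down-signal fitted against DMSO.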

[15] = read-out: Tumor necrosis factor (Homo sapiens) (UniProt P01375); assay: BSK_LPS_TNFa: BioMAP Diversity Plus: LPS Assay for Tumour Necrosis Factor alpha (TNFa) Biomarker Activity (AID 2283085); details: primary human HUVEC with PBMC; actives raise or lower the signal;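 as to AC50: TNFa protein level quantified by ELISA in the co-culture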
Method in brief: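 Human umbilical vein endothelial cells co-cultured with PBMC were exposed to test chemical and TNFa measured by ELISA 24 h after dosing. Bidirectional curve fitting was done relative to DMSO as negative control and baseline.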

[16] = read-out: Vascular cell adhesion molecule 1 (VCAM1), VCAM1 (gene 7412); assay: BSK_LPS_VCAM1: BioMAP Diversity Plus: LPS Assay for Vascular cell adhesion molecule 1 (VCAM1) Biomarker Activity (AID 2283086); details: primary human HUVEC with PBMC; actives raise or lower the signal
Method in brief: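 Human umbilical vein endothelial cells co-cultured with peripheral blood mononuclear cells under LPS stimulation were exposed to test chemical for 24 h. VCAM-1 levels were then measured by ELISA, with bidirectional curve fitting relative to DMSO as negative control and baseline.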

CD38, CD38 (gene 952) = assay: BSK_SAg_CD38: BioMAP Diversity Plus: SAg Assay for CD38 Biomarker Activity (AID 2283087); details: primary human HUVEC with PBMC; actives raise or lower the signal
Method in brief: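 Fluorescence ELISA of cell-surface CD38 served as the read-out, with either increase or decrease fitted against DMSO controls. Cells were a human umbilical vein endothelium plus PBMC co-culture under SEB/TSST-1 stimulation, measured 24 h after dosing.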

CD40, CD40 (gene 958) [17] = assay: BSK_SAg_CD40: BioMAP Diversity Plus: SAg Assay for CD40 Biomarker Activity (AID 2283088); details: primary human HUVEC with PBMC; actives raise or lower the signal
Method in brief: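 Endpoint derived by fitting increases or decreases versus DMSO controls. CD40 is detected by fluorescence ELISA in a human vascular co-culture of endothelium and PBMC at 24 h.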

CD69, CD69 (gene 969) = assay: BSK_SAg_CD69: BioMAP Diversity Plus: SAg Assay for CD69 Biomarker Activity (AID 2283089); details: primary human HUVEC with PBMC; actives raise or lower the signal;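 as to AC50: cell surface CD69 protein quantified by ELISA with fluorescence detection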
Method in brief: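 Endothelial/PBMC co-culture; chemical added; 24 h incubation; CD69 ELISA with fluorescence detection; bidirectional fit vs DMSO.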

Measured: AC50

Sequence of E-selectin (Homo sapiens) (P16581 whole entry, looked up): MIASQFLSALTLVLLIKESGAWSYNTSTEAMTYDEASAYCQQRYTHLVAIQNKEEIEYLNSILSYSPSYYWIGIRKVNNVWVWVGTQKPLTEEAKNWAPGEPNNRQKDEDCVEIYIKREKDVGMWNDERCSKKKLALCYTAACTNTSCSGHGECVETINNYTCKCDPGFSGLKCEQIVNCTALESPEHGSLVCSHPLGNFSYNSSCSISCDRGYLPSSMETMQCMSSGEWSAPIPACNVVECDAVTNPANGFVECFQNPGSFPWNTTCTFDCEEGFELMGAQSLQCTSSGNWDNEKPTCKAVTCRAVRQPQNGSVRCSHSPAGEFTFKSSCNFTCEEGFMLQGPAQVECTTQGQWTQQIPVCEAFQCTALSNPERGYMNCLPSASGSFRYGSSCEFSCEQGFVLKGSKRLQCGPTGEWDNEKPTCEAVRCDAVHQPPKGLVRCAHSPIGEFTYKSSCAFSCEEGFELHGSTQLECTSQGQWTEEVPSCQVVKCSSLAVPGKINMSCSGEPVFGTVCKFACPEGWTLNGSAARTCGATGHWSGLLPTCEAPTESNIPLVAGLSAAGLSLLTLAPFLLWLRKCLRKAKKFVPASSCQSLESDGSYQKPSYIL
Sequence of Tumor necrosis factor (Homo sapiens) (P01375 whole entry, looked up): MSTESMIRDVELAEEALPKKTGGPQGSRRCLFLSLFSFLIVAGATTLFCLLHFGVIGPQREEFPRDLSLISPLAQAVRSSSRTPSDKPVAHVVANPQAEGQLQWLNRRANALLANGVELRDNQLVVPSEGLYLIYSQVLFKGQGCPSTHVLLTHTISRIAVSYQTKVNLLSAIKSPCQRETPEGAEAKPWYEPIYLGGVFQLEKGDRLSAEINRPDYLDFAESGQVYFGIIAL

N#Cc1nn(-c2c(Cl)cc(C(F)(F)F)cc2Cl)c(N)c1S(=O)C(F)(F)F (stereo not given)
active: CD40, CD40 (gene 958) [6] 14.9 µM | [7] 36.8 µM | [8] 23.4 µM | [9] 31.4 µM | [10] 35.9 µM | [11] 32.4 µM | [13] 20 µM | [15] 5.27 µM | [16] 31.2 µM | CD38, CD38 (gene 952) 29.7 µM | CD40, CD40 (gene 958) [17] 28.1 µM | CD69, CD69 (gene 969) 25.6 µM
inactive: [1] | [2] | [3] | [4] | [5] | [12] | [14]

CC(Oc1ccc(Cl)cc1Cl)C(=O)O (stereo not given)
inactive: all assays above

CCNc1nc(Cl)nc(NCC)n1
active: [15] 8.37 µM
inactive: all other assays above

COP(N)(=O)SC (stereo not given)
active: [12] 20 µM
inactive: all other assays above

CCON=C(CC)C1=C(O)CC(c2c(C)cc(C)cc2C)CC1=O (stereo not given)
active: [12] 20 µM
inactive: all other assays above

CC1=C(C(=O)Nc2ccccc2)SCCO1
active: [12] 8.8 µM
inactive: all other assays above

O=C(O)COc1nc(Cl)c(Cl)cc1Cl
active: [15] 27.8 µM
inactive: all other assays above

CCCCNC(=O)n1c(NC(=O)OC)nc2ccccc21
active: [1] 20 µM | [9] 7.48 µM | [16] 22.6 µM
inactive: all other assays above

C=CCC1=C(C)[C@@H](OC(=O)[C@@H]2[C@@H](C=C(C)C)C2(C)C)CC1=O
active: [4] 32.6 µM | CD40, CD40 (gene 958) [6] 29.2 µM | [7] 32.4 µM | [8] 26.3 µM | [9] 36.2 µM | [10] 32.3 µM | [11] 32.1 µM | [12] 4.92 µM | [13] 26.9 µM | [15] 36.5 µM | [16] 29.2 µM | CD38, CD38 (gene 952) 33.1 µM | CD40, CD40 (gene 958) [17] 38.7 µM | CD69, CD69 (gene 969) 36.5 µM
inactive: [1] | [2] | [3] | [5] | [14]

CCOC(=O)CC(SP(=S)(OC)OC)C(=O)OCC (stereo not given)
inactive: all assays above
